Source: PubChem BioAssay (National Center for Advancing Translational Sciences (NCATS))
The list is not random: actives were taken first. Their share in the collection is about 3.7%.
DRV1 agonist: qHTS for Agonists of Human Resolvin D1 Receptor DRV1; CHO-K1 GPR32 beta-arrestin PathHunter luminescence, 90 min; zero percent set by DMSO-only wells; AID 1346428, 2018; actives 2.5% (n = 48,000); activation, % at 76.9 µM;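 active = activation of at least 60% and not above a set upper limit, about 1 call in 100 departs from these limits; inconclusive = activation of 40% to 60%, or above that upper limit; inactive = activation under 40%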
Target sequence (O75388 whole entry, looked up): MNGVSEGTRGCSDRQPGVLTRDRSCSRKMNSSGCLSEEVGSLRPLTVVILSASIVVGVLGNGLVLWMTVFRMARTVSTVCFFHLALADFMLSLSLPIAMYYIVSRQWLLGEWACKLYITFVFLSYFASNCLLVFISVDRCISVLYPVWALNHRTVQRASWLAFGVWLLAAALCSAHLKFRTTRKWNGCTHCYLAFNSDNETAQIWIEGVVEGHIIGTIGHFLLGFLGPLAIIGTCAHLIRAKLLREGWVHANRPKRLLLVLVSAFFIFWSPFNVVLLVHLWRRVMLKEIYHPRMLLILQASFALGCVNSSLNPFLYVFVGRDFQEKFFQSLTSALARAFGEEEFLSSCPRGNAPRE
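Step 1: seed CHO-K1 GPR32 beta-arrestin cells, 2,500/well, overnight at 37 °C. Step 2: add compounds, 90 min at 37 °C. Step 3: detection reagent, 1 h ambient, then luminescence.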
HTT prom inh: Primary qHTS for Identification of Small Molecule Inhibitors of Huntingtin Promoter Activity; actives 0.93% (n = 48,000); AID 1508623, 2021; HEK293 HTT promoter firefly luciferase reporter, 24 h; Potency, µM (doses to about 57.5 µM), usual class: inhibitors; also: nearly all actives have a fitted effect of over 50% in size
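HEK293 cells carrying firefly luciferase reporters were seeded at 2,500 per well in Opti-MEM and cultured for 24 h. They were then treated with compounds at up to 57.5 uM final for 24 h at 37 degrees C before Dual-Glo luminescence readout.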
HTT-AS act: Primary qHTS for Identification of Small Molecule Activators of Huntingtin-Antisense Promoter Activity; HEK293 HTT-AS promoter firefly luciferase reporter, 24 h; response scale: percent change from vehicle, -100% = no light; Potency, µM (highest dose often 57.5 µM), hits mostly activators; actives 0.24% (n = 48,000); AID 1508624, 2021; also: nearly all actives have a fitted effect of over 55% in size
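HEK293 Fluc reporter, 2,500 cells/well, 24 h pre-culture; cpds up to 57.5 uM final, 24 h 37 degrees C; Dual-Glo, 10 min RT; normalized vehicle = 0%, zero RLU = -100%.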
Numbers stand for hits; – = inactive; ? = inconclusive; · = no result given; ! = a repeat was not active; [ ] = another dose, or the depositor's remark. Unless noted, calls follow the shape of the dose curve; as a rule, active = well fitted curve in the direction sought with a large enough effect; inconclusive = small, poorly fitted or top-dose-only effect, or another doubt; inactive = no such curve, though single readings can be large; an effect the other way counts as inactive or inconclusive.

SMILES | DRV1 agonist | HTT prom inh | HTT-AS act
Cc1cc(O)c(C(c2ccc(F)cc2)N2CCCCC2)c(=O)n1Cc1ccco1 (stereo unspecified) | – | – | –
Cc1ccc(Cl)cc1N1CCN(C(=O)c2ccc3nc(N4CCC(C)CC4)sc3c2)CC1 | – | 3.55µM | –
CC1CCN(C(=O)CSc2nnc(-c3ccccc3)o2)CC1 | – | – | ?
Nc1nc(=O)n([C@H]2CSC(CO)O2)cc1F (stereo partly specified) | · | – | –
Cc1cccc(NC(=O)CSc2nc3ccc(NC(=O)c4ccccc4)cc3s2)c1 | 60 | – | –
CC(=O)Nc1cc(-c2nc3ccccc3s2)ccc1C | – | – | 6.3µM
COc1ccc(NC(=O)Nc2cc(C(=O)NCc3ccc(C)cc3)ccc2N2CCCC2)cc1 | – | – | –
COc1ccccc1-c1nc(SCC(=O)c2ccc(Cl)cc2)n[nH]1 | ? | – | –
COc1ccc(NC(=O)c2ccc(NC(=O)CCS(=O)(=O)c3cccs3)cc2)cc1Cl | ? | – | –
Cc1cc(N2CCN(C)CC2)nc2ccc(NC(=O)Nc3ccccc3Br)cc12 | 103 | – | –
CCOC(=O)CSc1nc2ccc(NC(=O)c3ccc(C)cc3)cc2s1 | ? | – | –
Cc1ccc(C(=O)Nc2ccc3oc(-c4ccccc4C)nc3c2)cc1 | 76 | – | –
CCCCC(C)(C)[C@H](O)C=C[C@H]1[C@H](O)CC(=O)[C@H]1CC=CCCCC(=O)O | · | – | –
COc1ccc(OC)c(CCNC(=O)C(C)n2nc(C)c3c(C)n(-c4ccc(C)cc4)nc3c2=O)c1 (stereo unspecified) | – | 1.58µM | –
COc1ccc(-c2nc(CNS(=O)(=O)c3ccc(F)cc3)cs2)cc1 | – | ? | –
CCCCNC(=O)CCc1c(C)nc2cc(-c3ccccc3)nn2c1C | – | 2µM | –
O=c1ncn2nc(Sc3ccc(F)cc3F)ccc2c1-c1c(Cl)cccc1Cl | · | – | –
Cc1c(C)n(Cc2ccc(-c3ccccc3C(=O)O)cc2)c2ccc(C(=O)N[C@@H](C)c3ccc([N+](=O)[O-])cc3)cc12 | · | – | –
COc1ccc(N2CCN(C(=O)c3nc(-c4ccc(Cl)cc4)n4c3CCCCC4)CC2)cc1 | – | –[11.5 µM] | –
CSc1ccc(CNC(=O)C2CCCN(S(=O)(=O)N(C)c3ccc(F)cc3)C2)cc1 (stereo unspecified) | – | 22µM | –
COc1ccccc1NC(=O)Cn1nnc(C(=O)NCc2ccc3c(c2)OCO3)c1N | – | – | –
O=C(O)CN(CCN(CC(=O)O)CC(=O)O)CCN(CC(=O)O)CC(=O)O | 70! | – | –
C[C@H](N)C(=O)N[C@@H](C)C(=O)NC1[C@H]2CN(c3nc4c(cc3F)c(=O)c(C(=O)O)cn4-c3ccc(F)cc3F)C[C@@H]12 (stereo partly specified) | – | – | –
CCOc1ccc(NC(=O)CC2C(=O)N(c3ccc(F)cc3)C(=O)N2CCc2sccc2C)cc1 (stereo unspecified) | – | ? | –
CCCCCOc1ccc(C(=O)N(Cc2ccccc2)C2CCS(=O)(=O)C2)cc1 (stereo unspecified) | – | ? | –
SMILES | DRV1 agonist | HTT prom inh | HTT-AS act
O=C(O)c1ccc2cc(-c3ccc(O)c(C45CC6CC(CC(C6)C4)C5)c3)ccc2c1 | · | – | –
CC(=O)N1c2ccc(S(=O)(=O)NCC3CCC(C(=O)Nc4ccc(F)cc4)CC3)cc2CC1C (stereo unspecified) | 68 | ? | –
Cc1ccc(CNC(=O)c2c[nH]c3ccc(S(=O)(=O)Nc4ccc(C(C)C)cc4)cc3c2=O)cc1 | – | ? | –
CCn1ccc(NS(=O)(=O)c2ccc(N)cc2)nc1=O | – | – | –
O=C(NCC(c1cccnc1)N1CCN(c2ccccc2F)CC1)C(=O)Nc1ccc(F)cc1F (stereo unspecified) | – | – | –
COc1ccc(C2=CC(c3ccccc3F)n3ncc(C(=O)Nc4ccc(C)cc4)c3N2)cc1 (stereo unspecified) | – | – | –
CCN(CC)C(=O)Cn1c(=O)cc(C)c2c(C)nn(-c3cccc(Cl)c3C)c21 | 94.0 | – | –
CCN(CCCNC(=O)CSc1cc(=O)n(C)c2ccccc12)c1ccccc1 | – | – | –
CC(C)(CC(=O)NCc1ccc(Cl)cc1Cl)CC1=NS(=O)(=O)c2ccccc2N1 | 110 | 20µM | –
COc1ccc(-n2c(=O)c3ccc(C(=O)NCc4ccc(C)cc4)cc3n(CC(=O)Nc3ccc(F)cc3)c2=O)cc1 | 94 | – | –
